Source: the supplement of paper PMC12350171
Counter-ions that a name gives are not always drawn. Values without a mark were called inactive.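 Rule for the calls: active = AUC significantly below DMSO controls by Student t-fit with adjusted P under 0.01; inactive = not significantly reduced.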

System: Haemophilus parainfluenzae
Test: growth AUC normalised to DMSO control (fraction of control); higher = less growth inhibition, active = hit call of the paper
Settings: 20 µM
Summary of the method: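 Hemin and NAD were added to the medium for Haemophilus parainfluenzae. All pathogens, after two anaerobic passages, were inoculated at a starting OD578 of 0.01 into pre-reduced mGAM plates with 20 μM compound and 1% DMSO under breathable seals, and OD578 was read hourly for 24 h in three biological replicates. AUC of each growth curve was obtained with the trapezoidal rule up to the exponential-to-stationary transition and normalised to DMSO controls from the same plate.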

SMILES	growth AUC normalised to DMSO control
N=C(N)N1CCc2ccccc2C1 [Debrisoquin sulfate]	0.978
C[N+](C)(CCOc1ccccc1)Cc1ccccc1.O=C([O-])c1cc2ccccc2cc1O [Bephenium hydroxynaphthoate]	1.04
C[C@H]1O[C@H](O[C@H]2[C@H](O)[C@@H](O)[C@@H](O[C@@H]([C@H](O)[C@@H](O)C=O)[C@H](O)CO)O[C@@H]2CO)[C@H](O)[C@@H](O)[C@@H]1N[C@H]1C=C(CO)[C@@H](O)[C@H](O)[C@H]1O [Acarbose]	1.02
Cc1ccc(S(=O)(=O)NC(=O)NN2CCCCCC2)cc1 [Tolazamide]	1.04
Cc1cnc(C(=O)NCCc2ccc(S(=O)(=O)NC(=O)NC3CCCCC3)cc2)cn1 [Glipizide]	0.995
CN1CCCC(CC2c3ccccc3Sc3ccccc32)C1 (centres undefined) [Metixene hydrochloride]	0.999
NCCc1ccc(O)c(O)c1 [Dopamine hydrochloride]	1.07
O=C(CCCN1CC=C(n2c(=O)[nH]c3ccccc32)CC1)c1ccc(F)cc1 [Droperidol]	0.995
COC(=O)Nc1nc2cc(Sc3ccccc3)ccc2[nH]1 [Fenbendazole]	1.04
CN[C@H]1CC[C@@H](c2ccc(Cl)c(Cl)c2)c2ccccc21 [Sertraline]	0.929
COc1ccccc1OCC(O)COC(N)=O (centres undefined) [Methocarbamol]	0.977
Cc1cn([C@H]2C=C[C@@H](CO)O2)c(=O)[nH]c1=O [Stavudine]	1.02
CCCc1nc(C)c2c(=O)nc(-c3cc(S(=O)(=O)N4CCN(CC)CC4)ccc3OCC)[nH]n12 [Vardenafil]	1.03
CCCCNc1ccc(C(=O)OCCOCCOCCOCCOCCOCCOCCOCCOCCOC)cc1 [Benzonatate]	1
CC1COc2c(N3CCN(C)CC3)c(F)cc3c(=O)c(C(=O)O)cn1c23 (centres undefined) [Ofloxacin]	0.0492 (active)
CCn1cc(C(=O)O)c(=O)c2cc(F)c(N3CCN(C)CC3)cc21 [Pefloxacin]	0.0557 (active)
Nc1ccc(S(=O)(=O)NC(=O)c2ccccc2)cc1 [Sulfabenzamide]	1.1
C=C1/C(=C\C=C2/CCC[C@]3(C)[C@@H]([C@H](C)/C=C/[C@@H](O)C4CC4)CC[C@@H]23)C[C@@H](O)C[C@@H]1O [Calcipotriene]	0.836
CC(C(=O)O)c1ccc(C(=O)c2ccccc2)s1 (centres undefined) [Tiaprofenic acid]	1
Cc1ccc(-c2cc(C(F)(F)F)nn2-c2ccc(S(N)(=O)=O)cc2)cc1 [Celecoxib]	0.85
CCn1cc(C(=O)O)c(=O)c2cnc(N3CCNCC3)nc21 [Pipemidic acid]	0.915
COc1cc(C)nc(-n2nc(C)cc2OC)n1 [Epirizole]	0.999
CN(C)CCC=C1c2ccccc2C=Cc2ccccc21 [Cyclobenzaprine hydrochloride]	0.893
CN1CCC(=C2c3ccccc3CC(=O)c3sccc32)CC1 [Ketotifen fumarate]	0.997
N=C(NCCCCCCNC(=N)NC(=N)Nc1ccc(Cl)cc1)NC(=N)Nc1ccc(Cl)cc1 [Chlorhexidine]	0.139 (active)
Cc1c(C)c2c(c(C)c1O)CCC(C)(C(=O)O)O2 (centres undefined) [Trolox]	1
NCCCCCC(=O)O [Aminocaproic acid]	1.1
COC(=O)C1=C(C#N)NC(C)=C(C(=O)OC(C)C)C1c1cccc([N+](=O)[O-])c1 (centres undefined) [Nilvadipine]	0.985
CC(=O)O[C@H]1C[C@@]2(C)[C@@H](C[C@@H](O)[C@H]3[C@@]4(C)CC[C@@H](O)[C@@H](C)[C@@H]4CC[C@@]32C)/C1=C(\CCC=C(C)C)C(=O)O [Fusidic acid sodium salt]	0.345 (active)
